Results filed as inconclusive are left out. The source made the active and inactive calls. Unless noted, the call rests on the fitted dose curve.
Legend:
[1] = Nuclear factor erythroid 2-related factor 2/antioxidant responsive element (Nrf2/ARE) small molecule agonists: qHTS cell viability counter screen in human keratinocytes (AID 1919968; active means well fitted curve in the direction sought with a large enough effect in the repeat runs; an effect the other way counts as inactive or inconclusive; further: nearly all actives have a fitted effect of over 55% in size; further: potency means the concentration at half of the fitted maximal effect)
Method in brief: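 Viability counter-screen: KeratinoSens reporter cells, DMSO-delivered compounds, 23 h at 37 C, CellTiter-Fluor fluorescence.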

[2] = target: Gonadotropin-releasing hormone receptor (Homo sapiens) (UniProt P30968); assay: Human gonadotropin-releasing hormone receptor (GnRHR) small molecule agonists, calcium flux assay in GnRHR-HEK293 cells (AID 1920063); further: nearly all actives have a fitted effect of over 35% in size
Method in brief: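 Tox21-format agonist screen using human GnRHR-expressing HEK293 cells and a fluorescent calcium dye; kinetic 3-min fluorescence reading after compound addition, 15-point concentration series run in triplicate.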

[3] = target: KiSS-1 receptor (Homo sapiens) (UniProt Q969F8); assay: Human kisspeptin (KISS1R) small molecule agonists, calcium flux assay in KISS1R-HEK293 cells (AID 1920064; active means well fitted curve in the direction sought with a large enough effect in the repeat runs; an effect the other way counts as inactive or inconclusive)
Method in brief: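 Intracellular calcium mobilization in KISS1R-HEK293 cells was recorded by fluorescence (Ex/Em 480/540) for 3 min following compound addition to cells pre-loaded 1 h with calcium dye.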

[4] = G protein-coupled receptor (GPCR) small molecule agonists, calcium flux assay: HEK293 wild type cell line counter screen (AID 1920065)
Method in brief: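 In this agonist-mode screen, ATP is the positive control and DMSO the vehicle. Cells grow 18 h before a 1 h dye incubation at 37 C; signal is taken at Ex/Em 480/540 over 3 min.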

[5] = p53 small molecule agonists, cell-based qHTS assay with human liver microsomes (AID 1963577)
Method in brief: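 p53RE-bla cells, 4,000/well, compound added after 5 h, with human liver microsomes 0.5 mg/mL and NADPH 0.5 mg/mL final; 16 h at 37 C, then LiveBLAzer 2 h RT, fluorescence.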

[6] = p53 small molecule agonists, cell-based qHTS assay with rat liver microsomes (AID 1963578)
Method in brief: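 p53RE-bla cells, 4,000/well, pre-incubated 5 h, then given compounds plus rat liver microsomes (0.5 mg/mL final) and NADPH (0.5 mg/mL final). Incubation 16 h at 37 C; beta-lactamase reporter read by LiveBLAzer fluorescence after 2 h at room temperature.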

[7] = p53 small molecule agonists, cell-based qHTS assay with human liver microsomes: qHTS cell viability counter screen (AID 1963579); further: nearly all actives have a fitted effect of over 45% in size
Method in brief: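 p53RE-bla cells, 4,000/well, dosed 5 hours after plating, with human liver microsomes (0.5 mg/mL final) plus NADPH (0.5 mg/mL final), 16 hours at 37 C. Viability read as CellTiter-Glo luminescence after 30 min at room temperature.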

[8] = p53 small molecule agonists, cell-based qHTS assay with rat liver microsomes: qHTS cell viability counter screen (AID 1963580); further: nearly all actives have a fitted effect of over 45% in size
Method in brief: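 Viability is assessed in parallel with the p53 reporter read: HCT-116 p53RE-bla cells receive compounds plus rat microsomes and NADPH (0.5 mg/mL final apiece), incubate 16 h at 37 C, and then CellTiter-Glo luminescence is recorded.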

[9] = p53 small molecule agonists, cell-based qHTS assay: qHTS cell viability counter screen (AID 1963581); further: nearly all actives have a fitted effect of over 45% in size
Method in brief: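 Compounds are pinned onto HCT-116 p53RE-bla cells and left 16 h at 37 C. Following the reporter FRET read, ATP is quantified by CellTiter-Glo luminescence after 30 min at room temperature.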

[10] = p53 small molecule agonists, cell-based qHTS assay (AID 1963582; active means well fitted activation curve with a large enough effect in the signal ratio in the repeat runs, not every such curve was filed as active; the % refers to the signal ratio)
Method in brief: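 Agonist activity was scored from beta-lactamase FRET fluorescence in p53RE-bla cells treated 16 h at 37 C with compounds in DMSO, substrate incubation being 2 h at room temperature.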

[11] = target: 5-hydroxytryptamine receptor 2A (Homo sapiens) (UniProt P28223); assay: 5-hydroxytryptamine receptor 2A (HTR2A) small molecule antagonists, cell-based qHTS assay (AID 1963586); further: nearly all actives have a fitted effect of over 45% in size
Method in brief: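 Antagonist-mode intracellular calcium assay: DOI (4 nM) added after 5 min compound pre-incubation at room temperature to dye-loaded HTR2A-CHO cells. Fluorescence followed for 3 min, sampled every second.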

[12] = target: 5-hydroxytryptamine receptor 2A (Homo sapiens) (UniProt P28223); assay: 5-hydroxytryptamine receptor 2A (HTR2A) small molecule agonists, cell-based qHTS assay (AID 1963587); further: nearly all actives have a fitted effect of over 30% in size
Method in brief: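 CHO cells stably expressing human HTR2A, plated 18 h, loaded with calcium dye 1 h at 37 C. Agonist mode: compounds added and intracellular calcium fluorescence recorded kinetically for 2 min at 1 sec intervals.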

[13] = target: Muscarinic acetylcholine receptor M1 (Homo sapiens) (UniProt P11229); assay: Cholinergic receptor muscarinic 1 (CHRM1) small molecule antagonists, cell-based qHTS assay (AID 1963588); further: nearly all actives have a fitted effect of over 40% in size
Method in brief: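 CHRM1-CHO calcium-flux assay, antagonist mode. Cells were seeded 18 h, dye-loaded 1 h at 37 C and given compound for 5 min at RT, then acetylcholine was added at 50nM. FDSS fluorescence was read 3 min; 15 concentrations, three runs.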

[14] = target: Muscarinic acetylcholine receptor M1 (Homo sapiens) (UniProt P11229); assay: Cholinergic receptor muscarinic 1 (CHRM1) small molecule agonists, cell-based qHTS assay (AID 1963589); further: nearly all actives have a fitted effect of over 35% in size
Method in brief: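 Stable CHRM1-CHO cells (human receptor) were incubated 18 h, dye-loaded for 1 h at 37 C and exposed to test compounds for agonist activity, with calcium-dependent fluorescence followed kinetically.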

[15] = cAMP Responsive Elements (CRE) small molecule agonists, cell-based qHTS assay (AID 1963590)
Method in brief: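 FRET-based beta-lactamase readout (LiveBLAzer B/G, 2 h RT) quantified CRE activation in HEK 293T CRE-bla cells after 3 h treatment with DMSO-dissolved compounds.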

[16] = cAMP Responsive Elements (CRE) small molecule antagonists, cell-based qHTS assay (AID 1963591; active means well fitted inhibition curve with a large enough effect in the signal ratio in the repeat runs, not every such curve was filed as active; the % refers to the signal ratio; further: potency means the concentration at half of the fitted maximal effect)
Method in brief: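 qHTS in CRE-bla HEK 293T cells: compound in DMSO, then 0.25 uM NKH477 (final), 3 h at 37 °C/5% CO2; beta-lactamase FRET read-out after 2 h substrate incubation.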

[17] = target: Beta-2 adrenergic receptor (Homo sapiens) (UniProt P07550); assay: Adrenergic beta2 receptor (ADRB2) small molecule antagonists, cell-based qHTS assay (AID 1963592); further: nearly all actives have a fitted effect of over 50% in size; further: potency means the concentration at half of the fitted maximal effect
Method in brief: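 Cells (CHO, stable ADRB2 overexpression) incubated 18-20hr at 37C; compounds added from DMSO; agonist mix (1nM isoproterenol, 100uM IBMX, 25uM Ro-20-1724) added; 0.5hr RT; d2-cAMP and anti-cAMP-cryptate added; 1hr RT; 665/615 nm read.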

[18] = target: D(2) dopamine receptor (Homo sapiens) (UniProt P14416); assay: Dopamine D2 receptor (DRD2) small molecule agonists, cell-based qHTS assay (AID 1963594); further: nearly all actives have a fitted effect of over 35% in size
Method in brief: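 HEK293 cells stably expressing human DRD2, pre-treated with PDE inhibitor Ro20-1724 (0.1 mM final) and compound 10 min at room temperature, then stimulated with NKH477 (200nM […]) for 30 min. cAMP read by HTRF (665/620 nm).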

[19] = target: D(2) dopamine receptor (Homo sapiens) (UniProt P14416); assay: Dopamine D2 receptor (DRD2) small molecule antagonists, cell-based qHTS assay (AID 1963595; active means well fitted inhibition curve with a large enough effect in the signal ratio in the repeat runs, with a control signal flat; the % refers to the signal ratio)
Method in brief: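 HTRF cAMP read-out at 665 and 620 nm emission (340 nm excitation). Antagonist mode: compounds were tested against 12 nM quinpirole in DRD2-HEK293 cells, with 200 nM NKH477 raising cAMP and 0.1 mM Ro20-1724 blocking its breakdown.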

[20] = target: Beta-2 adrenergic receptor (Homo sapiens) (UniProt P07550); assay: Adrenergic beta2 receptor (ADRB2) small molecule agonists, cell-based qHTS assay (AID 1963593);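 further: CHO cells stably overexpressing human ADRB2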
Method in brief: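 CHO cells stably over-expressing ADRB2 were plated overnight at 37C, then dosed with compounds plus a stimulation mix containing 100uM IBMX and 25uM Ro-20-1724 for 0.5hr at room temperature. cAMP was measured by HTRF competition, 1hr.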

Measured: Potency

Gonadotropin-releasing hormone receptor (Homo sapiens), sequence (P30968 whole entry, looked up): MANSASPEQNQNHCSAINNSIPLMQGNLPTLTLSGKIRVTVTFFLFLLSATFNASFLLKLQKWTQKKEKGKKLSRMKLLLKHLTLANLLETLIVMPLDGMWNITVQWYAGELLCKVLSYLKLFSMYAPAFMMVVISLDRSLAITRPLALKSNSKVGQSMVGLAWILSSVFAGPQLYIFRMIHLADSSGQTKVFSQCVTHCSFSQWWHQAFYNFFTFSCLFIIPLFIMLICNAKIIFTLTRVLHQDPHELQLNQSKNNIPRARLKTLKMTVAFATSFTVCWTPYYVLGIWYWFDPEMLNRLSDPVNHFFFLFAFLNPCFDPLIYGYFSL
D(2) dopamine receptor (Homo sapiens), sequence (P14416 whole entry, looked up): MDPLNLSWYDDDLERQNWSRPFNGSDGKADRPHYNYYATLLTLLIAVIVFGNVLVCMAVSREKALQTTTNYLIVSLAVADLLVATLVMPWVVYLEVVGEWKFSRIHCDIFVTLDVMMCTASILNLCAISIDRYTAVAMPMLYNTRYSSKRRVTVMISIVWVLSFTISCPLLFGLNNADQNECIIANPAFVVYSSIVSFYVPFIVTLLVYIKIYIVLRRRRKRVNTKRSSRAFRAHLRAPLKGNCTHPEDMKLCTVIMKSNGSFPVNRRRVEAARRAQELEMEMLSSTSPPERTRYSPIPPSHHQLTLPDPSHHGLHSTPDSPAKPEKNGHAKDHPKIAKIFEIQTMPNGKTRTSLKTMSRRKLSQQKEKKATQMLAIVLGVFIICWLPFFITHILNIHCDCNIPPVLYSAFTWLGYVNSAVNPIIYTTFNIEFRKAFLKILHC
5-hydroxytryptamine receptor 2A (Homo sapiens), sequence (P28223 whole entry, looked up): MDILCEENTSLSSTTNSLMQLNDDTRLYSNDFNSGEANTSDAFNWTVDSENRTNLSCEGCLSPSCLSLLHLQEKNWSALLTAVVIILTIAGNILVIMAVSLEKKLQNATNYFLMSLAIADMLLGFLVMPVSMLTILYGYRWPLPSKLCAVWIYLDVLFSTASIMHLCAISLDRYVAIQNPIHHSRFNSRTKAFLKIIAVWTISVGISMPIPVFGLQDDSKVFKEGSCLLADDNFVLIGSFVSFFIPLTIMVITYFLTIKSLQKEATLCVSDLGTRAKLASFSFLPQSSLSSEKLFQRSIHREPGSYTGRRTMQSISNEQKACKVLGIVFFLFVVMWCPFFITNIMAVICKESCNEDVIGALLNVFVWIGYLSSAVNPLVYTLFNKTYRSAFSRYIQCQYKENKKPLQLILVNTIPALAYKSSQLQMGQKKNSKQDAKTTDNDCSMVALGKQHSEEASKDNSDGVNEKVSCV
Beta-2 adrenergic receptor (Homo sapiens), sequence (P07550 whole entry, looked up): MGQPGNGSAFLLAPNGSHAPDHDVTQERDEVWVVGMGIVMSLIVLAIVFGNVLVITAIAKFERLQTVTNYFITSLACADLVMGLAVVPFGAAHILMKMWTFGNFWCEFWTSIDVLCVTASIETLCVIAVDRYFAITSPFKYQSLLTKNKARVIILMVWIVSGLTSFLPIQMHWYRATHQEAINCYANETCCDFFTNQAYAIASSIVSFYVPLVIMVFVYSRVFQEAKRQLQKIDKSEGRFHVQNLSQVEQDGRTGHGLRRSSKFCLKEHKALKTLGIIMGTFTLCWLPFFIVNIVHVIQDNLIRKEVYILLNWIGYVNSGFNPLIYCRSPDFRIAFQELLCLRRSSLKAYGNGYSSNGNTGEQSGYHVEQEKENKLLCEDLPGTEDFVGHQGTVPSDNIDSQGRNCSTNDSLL
Muscarinic acetylcholine receptor M1 (Homo sapiens), sequence (P11229 whole entry, looked up): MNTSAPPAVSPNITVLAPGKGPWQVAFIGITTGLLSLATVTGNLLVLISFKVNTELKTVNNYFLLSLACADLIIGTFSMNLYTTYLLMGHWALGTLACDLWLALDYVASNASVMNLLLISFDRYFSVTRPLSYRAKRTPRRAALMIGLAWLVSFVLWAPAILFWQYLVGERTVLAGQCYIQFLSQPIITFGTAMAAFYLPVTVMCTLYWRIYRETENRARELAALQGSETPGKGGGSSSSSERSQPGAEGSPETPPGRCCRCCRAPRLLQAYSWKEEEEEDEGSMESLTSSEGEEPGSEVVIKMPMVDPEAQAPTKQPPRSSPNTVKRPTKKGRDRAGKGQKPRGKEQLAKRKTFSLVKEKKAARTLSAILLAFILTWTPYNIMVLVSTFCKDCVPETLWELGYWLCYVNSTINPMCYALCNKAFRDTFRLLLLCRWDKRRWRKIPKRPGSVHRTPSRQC
KiSS-1 receptor (Homo sapiens), sequence (Q969F8 whole entry, looked up): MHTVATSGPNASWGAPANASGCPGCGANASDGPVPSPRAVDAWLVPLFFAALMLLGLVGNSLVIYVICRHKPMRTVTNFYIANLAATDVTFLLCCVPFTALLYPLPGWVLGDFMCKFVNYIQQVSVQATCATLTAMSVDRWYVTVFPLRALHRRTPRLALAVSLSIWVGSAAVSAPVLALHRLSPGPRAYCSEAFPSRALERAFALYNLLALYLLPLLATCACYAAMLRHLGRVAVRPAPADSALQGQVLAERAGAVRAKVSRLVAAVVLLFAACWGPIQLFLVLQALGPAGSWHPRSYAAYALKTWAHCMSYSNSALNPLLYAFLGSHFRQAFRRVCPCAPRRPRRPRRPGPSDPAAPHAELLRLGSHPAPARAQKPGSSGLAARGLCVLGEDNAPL

O=C(c1ccccc1)C1CCCCC1
not listed: [20]
inactive: all other assays above

Cc1cccc(OCC(O)CNC(C)(C)C)c1C (centres undefined)
active: [17] 0.0075 µM
not listed: [18] | [19] | [20]
inactive: all other assays above

C/C(CC(C)C)=N\O
inactive: all assays above

CC(C)(C)c1ccc(C(=O)O)cc1
inactive: all assays above

CCC(C)OC(=O)N1CCCCC1CCO (centres undefined)
not listed: [20]
inactive: all other assays above

CCCCOc1ccc(N)cc1
inactive: all assays above

CC1=CCC(C(C)C)C=C1 (centres undefined)
inactive: all assays above

CC(C)(c1ccc(Oc2ccc(N)cc2)cc1)c1ccc(Oc2ccc(N)cc2)cc1
active: [1] 38.6 µM
not listed: [20]
inactive: all other assays above

CC(C)COC(=O)CC(C(=O)OCC(C)C)S(=O)(=O)O (centres undefined)
not listed: [20]
inactive: all other assays above

CCOC(=O)CC(=O)C(=O)OCC
not listed: [19] | [20]
inactive: all other assays above

CC/C=C\CCCCCO
not listed: [17]
inactive: all other assays above

CCCCCCCCCCC1CO1 (centres undefined)
not listed: [20]
inactive: all other assays above

CC1=C(C(=O)O)N2C(=O)[C@@H](NC(=O)[C@H](N)c3ccc(O)cc3)[C@H]2SC1
not listed: [18] | [20]
inactive: all other assays above

Cc1ccc2ccc(Cl)cc2n1
not listed: [20]
inactive: all other assays above

COc1nc(N)nc2c1ncn2[C@@H]1O[C@H](CO)[C@@H](O)[C@@H]1O
not listed: [19]
inactive: all other assays above

CC(C)CCCC(C)CC=O (centres undefined)
not listed: [2] | [3] | [4] | [12] | [14] | [17] | [20]
inactive: all other assays above

c1ccc(-c2ccccn2)nc1
inactive: all assays above

CCc1c(C)cc(N)c(CC)c1N
not listed: [17] | [19] | [20]
inactive: all other assays above

C[C@@H](N)C(=O)O
not listed: [16] | [18]
inactive: all other assays above

Nc1c(Cl)cc(Cl)cc1[N+](=O)[O-]
not listed: [16]
inactive: all other assays above

CCCCCCCCCCCCCCCBr
not listed: [20]
inactive: all other assays above

C=CCOC(=O)CCC1CCCCC1
inactive: all assays above

Cc1ccc([N+](=O)[O-])cc1Cl
not listed: [20]
inactive: all other assays above

CCC(C)(C)C1CCC(O)CC1 (centres undefined)
not listed: [20]
inactive: all other assays above

C[C@@]12CCC[C@H]1[C@@H]1CC[C@H]3C[C@@H](O)CC[C@]3(C)[C@H]1CC2
not listed: [17]
inactive: all other assays above

CC(C)C=O
not listed: [16]
inactive: all other assays above

ClC(Cl)(Cl)c1ccc(C(Cl)(Cl)Cl)cc1
not listed: [20]
inactive: all other assays above

O=C(Oc1cccc2cccnc12)c1ccccc1
active: [1] 2.98 µM | [16] 23.7 µM
not listed: [20]
inactive: all other assays above

O=C(O)c1cc(C(=O)O)cc(C(=O)O)c1
not listed: [17]
inactive: all other assays above

Reference: PubChem BioAssay (Tox21)
